The record followed here is PubChem BioAssay (Tox21).

Records with an inconclusive call do not appear. A call without a number means that no potency is given here. Active and inactive are the calls of the source. Calls follow the shape of the full dose curve.
Potency is read from the fitted curve at half-maximal effect.

For the test, the target named is Acetylcholinesterase (Homo sapiens) (UniProt P22303). Briefly: Acetylcholinesterase (AChE) small molecule antagonists: fluorescence cell-based qHTS assay (AID 1347398). Also: nearly all actives have a fitted effect of over 50% in size. The conditions noted are these: SH-SY5Y cells; Potency: AChE activity; outcome: AChE activity; series mostly up to 115 µM. In outline: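 Endogenous acetylcholinesterase of SH-SY5Y neuroblastoma cells is measured in situ. After overnight attachment and 30 min compound exposure, cells receive acetylthiocholine and Thiolite Green; fluorescence is read after 40 min at room temperature.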
Sequence of Acetylcholinesterase (Homo sapiens) (P22303 whole entry, looked up): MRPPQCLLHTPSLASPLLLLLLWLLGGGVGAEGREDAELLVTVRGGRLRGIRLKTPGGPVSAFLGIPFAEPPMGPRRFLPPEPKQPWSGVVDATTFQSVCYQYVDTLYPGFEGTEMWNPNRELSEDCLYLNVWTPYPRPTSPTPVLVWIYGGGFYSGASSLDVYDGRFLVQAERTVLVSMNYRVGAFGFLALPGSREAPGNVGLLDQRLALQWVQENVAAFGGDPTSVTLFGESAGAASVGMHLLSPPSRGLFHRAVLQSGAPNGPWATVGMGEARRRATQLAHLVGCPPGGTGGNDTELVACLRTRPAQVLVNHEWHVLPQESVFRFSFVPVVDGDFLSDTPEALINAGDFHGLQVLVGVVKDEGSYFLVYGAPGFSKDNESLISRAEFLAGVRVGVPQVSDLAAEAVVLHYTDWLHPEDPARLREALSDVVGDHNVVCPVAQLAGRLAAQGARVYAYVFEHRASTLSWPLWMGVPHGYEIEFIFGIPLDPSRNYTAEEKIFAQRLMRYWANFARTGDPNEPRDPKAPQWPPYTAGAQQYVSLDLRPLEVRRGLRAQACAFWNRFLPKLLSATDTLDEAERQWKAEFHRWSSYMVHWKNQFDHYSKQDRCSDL
Consider `CCCCCCCCCCCC(=O)OCC(C)OC(=O)CCCCC(=O)O` (centres undefined), for which the Potency entry is “inactive”. With `c1ccc2sc(SN3CCOCC3)nc2c1`, the Potency entry is “inactive”. Next, `O=C(O)CCSSCCC(=O)O`: “inactive”; `Nc1nc(N)c2nc(-c3ccccc3)c(N)nc2n1`: “inactive”; `CC(C)Nc1cccnc1N1CCN(C(=O)c2cc3cc(NS(C)(=O)=O)ccc3[nH]2)CC1`: “inactive”.

With `CC1CCC(CO)CC1` (centres undefined), the Potency result is “inactive”. Consider `CCN(Cc1cccnc1)C(=O)c1cccc(Cl)c1[C@]1(C)C(=O)N(Cc2ccc(OC)cc2OC)c2ccc(Cl)cc21`, for which the Potency result was “inactive”. Next, `C[C@H]1C[C@H]2[C@@H]3CCC4=CC(=O)C=C[C@]4(C)[C@@]3(Cl)[C@@H](O)C[C@]2(C)[C@@]1(O)C(=O)CO`: “inactive”.

For the compound `CN1CCN(C2=Nc3cc(F)ccc3Cc3ccccc32)CC1`, the Potency entry is “inactive”. For `C1CCCNCCC1`, the Potency entry is “inactive”. Next, `O=C1c2ccccc2CCc2ccccc21`: “inactive”; `c1ccc(-c2ccccn2)nc1`: “inactive”.

For `CC(=O)Oc1c(C)c(C)c2c(c1C)CC[C@@](C)(CCC[C@H](C)CCC[C@H](C)CCCC(C)C)O2`, the Potency result is “inactive”.

As for `CCCCOCCOC(=O)c1ccccc1C(=O)OCCOCCCC`, the Potency result was “inactive”. In the case of `C=C(C)C(=O)OCc1ccccc1` it was “inactive”; in that of `O=C(/C=C/c1ccccc1)OCc1ccccc1`, “inactive”; in that of `CCOCCOCCOCCO`, “inactive”. Next, `CCCCCCCCCCCC(=O)Cl`: “inactive”. Regarding `O=C(NO)c1ccccc1`, the Potency entry was “inactive”. Next, `O=C[C@@H](O)[C@H](O)[C@H](O)CO`: “inactive”; `COC(=O)c1c(C)cc(O)c(C)c1O`: “inactive”.

Take `O=S(=O)(Cl)c1c(Cl)cccc1Cl`: the Potency entry was “inactive”.

For the compound `CC(=O)OC(C(=O)c1ccccc1)c1ccccc1` (centres undefined), the Potency entry is “inactive”. Consider `CC(=O)CC(=O)Nc1ccc(C)cc1C`, for which the Potency result was “inactive”. In the case of `CC(C)(C)c1nnc(NS(=O)(=O)c2ccccc2)s1` it was “inactive”; in that of `CCCC(C)=O`, “inactive”; in that of `Cc1c(F)cc2c(=O)c(C(=O)O)cn3c2c1CCC3C` (centres undefined), “inactive”. Next, `COc1ccc(-n2nc(CCC(=O)N(C)O)cc2-c2ccc(Cl)cc2)cc1`: “inactive”; `CCC(=O)O[C@]1(C(=O)SCF)[C@H](C)C[C@H]2[C@@H]3C[C@H](F)C4=CC(=O)C=C[C@]4(C)[C@@]3(F)[C@@H](O)C[C@@]21C`: “inactive”. Next, `O=P(O)(OCc1ccccc1)OCc1ccccc1`: “inactive”; `O[C@@H](COc1cccc2ncccc12)CN1CCN(C2c3ccccc3[C@@H]3[C@H](c4ccccc42)C3(F)F)CC1` (some centres undefined): “inactive”; `O=C(Oc1ccccc1C(=O)O)c1ccccc1O`: “inactive”.

Turning to `CCCCOCC(C)OCC(C)O` (centres undefined), the Potency is 29 µM (active).

With `CCCCOCCOC(=O)COc1cc(Cl)c(Cl)cc1Cl`, the Potency entry was “inactive”. In the case of `CCOC(=O)COc1ccc2c(C)c(CCN(CC)CC)c(=O)oc2c1Cl` it was 6.92 µM (active); in that of `CCn1cc(C(=O)O)c(=O)c2cc(F)c(N3CCNCC3)nc21`, “inactive”. Next, `C=C(C)C(N)=O`: “inactive”; `CNC[C@H](O)[C@@H](O)[C@H](O)[C@H](O)CO`: “inactive”.

As to `S=C([S-])NCCNC(=S)[S-].S=C([S-])NCCNC(=S)[S-].[Mn+2].[Zn+2]`, the Potency was 30.9 µM (active).
